Bioassay records as filed in PubChem BioAssay.
Compounds with a hit are over-represented: about 7.4% of the library has one in this group of screens.
NPC1 promoter act = activates the NPC1 promoter; Huh7 NPC1 promoter luciferase reporter, 24 h; Potency, µM (top dose mostly 9.22 µM), inactives show at the highest dose activation, usual class: activators; actives 2.4% (n = 320,000); AID 485313; further: % of control where 0% means no effect; nearly all actives have a fitted effect of over 60% in size
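Readout is luciferase luminescence, reflecting NPC1 promoter activation in stably transfected Huh7 cells after 24 h compound exposure at 37 °C in reduced-serum medium with 10% FBS.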
SMN2 splice up = increases expression of the SMN2 splice variant. actives 2.8% (n = 210,000). AID 1458. Potency, µM (series often up to 46.1 µM), without a hit: top-dose activity change, positive = activation, usual class: activators. HEK293 SMN2-luciferase splicing reporter, luminescence, 30-36 h; further: % of control where 0% means no effect; nearly all actives have a fitted effect of over 55% in size
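qHTS luciferase splicing reporter: luminescence rises when SMN2 exon 7 is included in transfected HEK293 cells. Compound exposure lasted 30-36 h at 37C, with 4.5 mM final sodium butyrate as control, followed by a ONE-Glo read.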
Rab9 promoter act = Rab9 promoter activation; Huh7 Rab9 promoter-luciferase reporter, luminescence, 24 h; Potency, µM (doses to about 9.22 µM), for the others: at the top dose activation, negative = inhibition, most hits filed as activators; actives 2.8% (n = 320,000); AID 485297; further: % of control where 0% means no effect; nearly all actives have a fitted effect of over 60% in size
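Stable Rab9-luc Huh7, 1500 cells/well, 2 h settle; cmpd in DMSO, 24 h, 37 °C/5% CO2; luciferase reagent 10 min RT; luminescence.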
FLuc counter = counter-screen for miR-21 project: firefly luciferase inhibitors or activators; purified FLuc, Km substrates, luminescence inhibition; P08659; actives 6.9% (n = 360,000); Potency, µM (series often up to 57.5 µM), without a hit: at the highest dose activity change, negative = inhibition, most hits filed as inhibitors; AID 588342;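 further: plate controls were vehicle for no effect and reference inhibitor for full effect; nearly all actives have a fitted effect of over 55% in size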
Target sequence (P08659 whole entry, looked up): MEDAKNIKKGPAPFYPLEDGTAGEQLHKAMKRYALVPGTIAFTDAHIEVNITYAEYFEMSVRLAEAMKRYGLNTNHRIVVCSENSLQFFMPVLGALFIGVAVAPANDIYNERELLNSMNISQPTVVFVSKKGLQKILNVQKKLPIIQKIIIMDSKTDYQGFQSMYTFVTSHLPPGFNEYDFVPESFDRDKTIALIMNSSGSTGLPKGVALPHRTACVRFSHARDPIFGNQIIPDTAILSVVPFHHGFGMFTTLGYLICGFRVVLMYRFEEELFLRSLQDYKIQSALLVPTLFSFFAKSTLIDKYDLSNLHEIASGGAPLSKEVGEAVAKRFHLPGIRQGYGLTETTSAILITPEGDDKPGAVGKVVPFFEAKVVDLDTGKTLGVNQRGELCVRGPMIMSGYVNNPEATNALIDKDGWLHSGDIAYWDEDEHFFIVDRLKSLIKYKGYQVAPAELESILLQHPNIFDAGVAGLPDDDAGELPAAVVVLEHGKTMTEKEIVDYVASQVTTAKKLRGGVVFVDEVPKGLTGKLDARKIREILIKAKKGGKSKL
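Purified P. pyralis luciferase (10nM final) with 10uM D-luciferin and 10uM ATP (Km levels) in 50mM Tris acetate pH 7.5, 10mM Mg acetate, 0.01% Tween-20, 0.05% BSA; qHTS 6-point titration, ~60 µM downward; luminescence read.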
ELG1 genotox = genotoxicity induction in ELG1-luciferase HEK293T cells; actives 1.3% (n = 330,000); HEK293T ELG1-luciferase reporter, luminescence, 16 h; Potency, µM (doses to about 46 µM), inactives show at the highest dose activity change, positive = activation, most hits filed as activators; further: % of control where 0% means no effect; nearly all actives have a fitted effect of over 60% in size
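Luminescence read-out: rising ELG1-luciferase signal, reflecting elevated ELG1 protein under genetic stress, flags genotoxic compounds. Cells were treated for 16 hr at 37 °C before ONE-Glo detection.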
* marks the source's active call; other numbers are inactive results; ? = inconclusive; / = no result shown; [ ] = dose if it differs, or a comment. The call rests on the fitted dose curve; in most records, active means well fitted curve in the direction sought with a large enough effect; inconclusive means small, poorly fitted or top-dose-only effect, or another doubt; inactive means no such curve, though single readings can be large; an effect the other way counts as inactive or inconclusive. Potency means the concentration at half of the fitted maximal effect.

SMILES	NPC1 promoter act	SMN2 splice up	Rab9 promoter act	FLuc counter	ELG1 genotox
COc1ccccc1NC(=O)c1cn(-c2ccccc2)nc1-c1ccccc1	/	/	/	-12%	/
CC(C)[C@]1(c2ccccc2)ON(c2ccccc2C(F)(F)F)C1=O	-2%	/	-3%	1%	-3%
O=C(NCCc1ccccn1)c1cc2ccccc2o1	3.5µM*	/	?	?	?
O=C1C(c2c(O)[nH]c3ccccc23)=Nc2ccccc21	20%	-16%	?	-29%	/
CC(=O)c1ccc(N2CCN(C(=O)c3ccco3)CC2)c(F)c1	?	2.8µM*	?	-23%	?
O=C(/C=C/c1ccccc1)Nc1sc2c(c1C(=O)O)CCC2	?	/	?	17µM*	-1%
COc1ccc(/C=C2/CCOC2=O)cc1	6%	-3%	-3%	-18%	2%
O=C(NNC1=C(C(=O)C(F)(F)F)CCC1)c1ccccc1O	13%	-24%	26%	27µM*	-24%
CC(=O)c1ccc(NC(=O)c2sc(-n3nc(C)c(Cc4ccccc4)c3C)nc2C)cc1	/	/	/	0%	/
c1cnc2c(SCc3ccc(-c4nnco4)cc3)cccc2c1	?	-1%	?	24µM*	6%
Cc1ccc(NC(=O)CN(C)C(=O)c2cccc(-n3cccc3)c2)cc1	1%	/	-7%	1%	1%
O=C(Nc1cc(-c2ccccc2)[nH]n1)c1ccc(Cl)cc1	2µM*	/	3.2µM*	11µM*	?
COc1ccc(/C=N/NC(=O)c2ccc3nc[nH]c3c2)cc1	-3%	/	4%	21µM*	5%
O=C(CCSc1ccccc1)NC1CCCCCC1	0%	2%	-8%	11µM*	0%
COc1[nH]c(/N=C/c2ccccc2)c(C#N)c1C#N	2%	-11%	2%	?	0%
COc1cc(SC)ccc1C(=O)Nc1cccc(C2OCCCO2)c1	3.5µM*	/	1.4µM*	17µM*	3%
CCCCc1nnc(NC(=O)C2CCCO2)s1 (configuration not stated)	11%	35µM*	28%	-2%[2.3 µM]	15%
O=C(CS(=O)(=O)Nc1ccc(F)cc1Cl)Nc1ccc(F)cc1Cl	2%	/	-5%	0%	-8%
CCC(NC(=O)c1ccc2nc(Cc3ccc(OC)cc3)oc2c1)c1ccncc1 (configuration not stated)	-19%	/	-28%	-3%	-6%
CC(=O)c1ccc(OCc2ccccc2)c(C)c1O	16%	?	4%	17µM*	?
CC(=O)c1ccc(NC(=O)CCCSc2nc(-c3ccco3)cc(C(F)(F)F)n2)cc1	/	-17%	/	-8%	/
Cc1c(/C=N/NC(=O)c2sc3ccccc3c2Cl)cnn1C	3%	4%	0%	?	-1%
NC(=O)c1ccc(NC(=O)c2cccc(Oc3ccccc3)c2)cc1	-1%	-7%	-7%	5%	10%
O=C(Nc1ccc(F)c(F)c1)c1ccc(=O)n(Cc2ccc(F)cc2)c1	/	/	/	-1%	/
Cc1cccc(OCCCn2c(CO)nc3ccccc32)c1	21%	/	?	13µM*	5%
SMILES	NPC1 promoter act	SMN2 splice up	Rab9 promoter act	FLuc counter	ELG1 genotox
CC(=O)Nc1ccc(NC(=O)c2ccc(COc3ccc(Cl)cc3Cl)o2)cc1	/	23%	/	-3%	/
COc1ccccc1C(=O)Nc1cc(-c2ccc(C)cc2)no1	?	?	?	6µM*	?
CCOC(=O)c1cccc(NC(=O)c2sc3nc[nH]c(=O)c3c2C)c1	/	/	/	15µM*	/
CCn1nc(NS(=O)(=O)c2ccc(NC(C)=O)cc2)c2cc3cc(C)ccc3nc21	9%	/	5%	11µM*	12%
Cc1c(C(=O)NCCC2=CCCCC2)sc2ncnc(N3CCCCC3C)c12 (configuration not stated)	-3%	/	-2%	7%	-4%
Cc1ccc(/C(N)=N/OC(=O)C23CC4CC(CC(C4)C2)C3)cc1	24%	-15%	?	9.5µM*	4%
CCOc1c(Cl)cc(C(=O)Nc2ccccc2C(=O)O)cc1Cl	25%	?	?	19µM*	1%
O=C(CSc1nnc(NC(=O)C2CC2)s1)Nc1ccccc1Cl	-2%	/	0%	-2%	6%
